Rows were chosen to be rich in hits. Some 12% of all compounds tested hit in one or more screens of this group.
JMJD2A Tudor inh: qHTS Assay for Inhibitors of JMJD2A-Tudor Domain | AlphaScreen JMJD2A-Tudor / H3K4me3 peptide binding | Potency, µM (series often up to 114 µM), inactives show at the top dose activity change, negative = inhibition, most hits filed as inhibitors | hit rate 4.4% among 390,000 | AID 504339, 2011; note: potency is the fitted concentration of half-maximal effect; % is set by controls: 0 for no effect and ±100 for the full control effect; nearly all actives have a fitted effect of over 50% in size
G9a block: qHTS Assay for Inhibitors of Histone Lysine Methyltransferase G9a | Histone-lysine N-methyltransferase EHMT2 (Homo sapiens), Q96KQ7 | G9a H3K9 monomethylation, AlphaScreen, 2 h | Potency, µM (titrated, usually from 102 µM), for the others: at the top dose activity, negative = inhibition, actives largely listed as inhibitors | hit rate 8.8% among 350,000 | AID 504332, 2011; note: potency is the fitted concentration of half-maximal effect; % is set by controls: 0 for no effect and ±100 for the full control effect; nearly all actives have a fitted effect of over 75% in size
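Signal arises when biotinylated H3K9 peptide, once monomethylated, bridges streptavidin donor and antibody-captured acceptor beads. Enzyme at 20 nM was preincubated 15 min with test compounds; peptide 500 nM and SAM 20 uM then reacted for 2 h.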
BAZ2B block: qHTS Assay for Inhibitors of BAZ2B. Bromodomain adjacent to zinc finger domain protein 2B (Homo sapiens), Q9UIF8. AlphaScreen BAZ2B-H3K14Ac peptide displacement. Potency, µM (doses to about 114 µM), for inactives: top-dose activity change, negative = inhibition, usual class: inhibitors. hit rate 4.4% among 360,000. AID 504333, 2011; note: potency is the fitted concentration of half-maximal effect; % is set by controls: 0 for no effect and ±100 for the full control effect; nearly all actives have a fitted effect of over 60% in size
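Protein-peptide AlphaScreen: BAZ2B 50 nM, b-H3K14Ac 50 nM, 1x PBS pH 7.4 + 0.01% Tween-20. Preincubation 30 min RT; cpd 30 min RT (top 110 uM); beads 20 min RT, light-protected.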
PLK1 PBD block: qHTS for Inhibitors of PLK1-PDB (polo-like kinase 1 - polo-box domain): Primary Screen; Serine/threonine-protein kinase PLK1 (Homo sapiens), P53350; Plk1 PBD binding of FITC phosphopeptide, fluorescence polarization; Potency, µM, inactives show max response, negative = inhibition, usual class: inhibitors; hit rate 2.8% among 360,000; note: potency is the fitted concentration of half-maximal effect; series mostly up to about 57 µM; % is set by controls: 0 for no effect and ±100 for the full control effect; nearly all actives have a fitted effect of over 65% in size
PI5P4Ka inh: qHTS for Inhibitors of phosphatidylinositol 5-phosphate 4-kinase (PI5P4K) | hit rate 1.2% among 330,000 | PI5P4Kalpha enzyme, ADP-Glo luminescence, 60 min; stronger effect = lower value | Phosphatidylinositol 5-phosphate 4-kinase type-2 alpha (Homo sapiens), P48426 | AID 652105, 2013 | max response, %; active = max response of -50% or lower; inconclusive = between -30% and -50%; inactive = -30% or higher; note: value at the top dose of about 77 µM; % is set by controls: 0 for no effect and ±100 for the full control effect
Target sequence (P48426 whole entry, looked up): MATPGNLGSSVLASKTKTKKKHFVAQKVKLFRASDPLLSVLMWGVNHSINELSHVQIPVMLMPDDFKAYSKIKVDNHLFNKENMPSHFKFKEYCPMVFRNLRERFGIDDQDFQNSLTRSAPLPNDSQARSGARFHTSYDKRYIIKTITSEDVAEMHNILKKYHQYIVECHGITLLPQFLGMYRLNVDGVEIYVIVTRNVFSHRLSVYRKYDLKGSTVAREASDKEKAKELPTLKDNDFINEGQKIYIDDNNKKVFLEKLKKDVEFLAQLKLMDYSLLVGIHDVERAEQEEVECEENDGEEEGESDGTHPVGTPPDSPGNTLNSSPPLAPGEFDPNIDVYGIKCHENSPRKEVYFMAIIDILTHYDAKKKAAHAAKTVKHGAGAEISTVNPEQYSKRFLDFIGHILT
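Luminescence from ADP-Glo served as readout of PI5P4Kalpha activity in a qHTS format. Reaction: enzyme, substrate, compound, ATP at 5 microM final, 60 min at RT.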
HP1b binding inh: HTS for Inhibitors of HP1-beta Chromodomain Interactions with Methylated Histone Tails | Chromobox protein homolog 1 (Homo sapiens), P83916 | AlphaScreen HP1-beta / biotin-H3K9me3 peptide binding | Potency, µM (top dose mostly 114 µM), for inactives: at the top dose activity change, negative = inhibition, usual class: inhibitors | hit rate 0.56% among 390,000; note: potency is the fitted concentration of half-maximal effect; nearly all actives have a fitted effect of over 70% in size
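HP1-beta protein (50 nM final) preincubated 30 min at room temperature with biotinylated H3(1-18)K9me3 peptide (50 nM) in PBS pH 7.4, 0.01% Tween-20, then compound added for 30 min. AlphaScreen streptavidin donor/nickel chelate acceptor beads (10 ug/mL final), 30 min dark, luminescence read.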
* marks the source's active call; other numbers are inactive results; [ ] = remark or other dose. Unless noted, calls come from the whole dose curve; as a rule, active = well fitted curve in the direction sought with a large enough effect; inconclusive = small, poorly fitted or top-dose-only effect, or another doubt; inactive = no such curve, though single readings can be large; an effect the other way counts as inactive or inconclusive.

Results for COc1ccccc1-c1nc2c(c(SCC(=O)N3CCCCC3)n1)Cc1c(CO)cnc(C)c1O2 ?
JMJD2A Tudor inh: -29%; G9a block: inconclusive; BAZ2B block: inconclusive; PLK1 PBD block: -19%; PI5P4Ka inh: 2; HP1b binding inh: 24%

How did CCN(CC)c1ccc(/C=N/NC(=O)c2cnccn2)cc1 do in these assays?
JMJD2A Tudor inh: -15%; G9a block: 56µM*; PLK1 PBD block: -7%; PI5P4Ka inh: 2; HP1b binding inh: 34%

How did Nc1cc(=O)[nH]c(=S)n1-c1ccccc1 do in these assays?
JMJD2A Tudor inh: -19%; G9a block: inconclusive; BAZ2B block: 7%; PLK1 PBD block: -16%; PI5P4Ka inh: 2; HP1b binding inh: 10%

What do the screens show for `O=C1c2cccc3cccc(c23)C(=O)N1c1ccc(O)cc1`?
JMJD2A Tudor inh: -25%; G9a block: -14%; BAZ2B block: 79µM*; PLK1 PBD block: -6%; PI5P4Ka inh: 1; HP1b binding inh: 24%

What do the screens show for `CC12CCC(C(=O)NCCCn3ccnc3)(OC1=O)C2(C)C` (configuration not stated)?
JMJD2A Tudor inh: -26%[11.4 µM]; G9a block: 16µM*; BAZ2B block: -2%; PLK1 PBD block: inconclusive; PI5P4Ka inh: 12; HP1b binding inh: -4%

Results for COc1ccc([C@H]2C[C@H](n3cc(COC(=O)c4ccccc4)nn3)[C@@H](O)CN2C(=O)c2cccs2)cc1 ?
PLK1 PBD block: -6%; PI5P4Ka inh: 0

How did O=C(CN1C=NS(=O)(=O)c2ccccc21)Nc1ccc(Br)cc1 do in these assays?
JMJD2A Tudor inh: -10%; G9a block: -2%[59 µM]; BAZ2B block: 3%; HP1b binding inh: 39%

Results for O=C(CSc1ccc2nnc(-c3ccncc3)n2n1)Nc1nccs1 ?
JMJD2A Tudor inh: -11%; G9a block: 50µM*; PLK1 PBD block: -13%; PI5P4Ka inh: 2; HP1b binding inh: 32%

How did CNC(=O)c1c(NC(=O)c2nc3ccccc3s2)sc2c1CCC2 do in these assays?
G9a block: 40µM*; BAZ2B block: -10%

How did COc1cc(-c2nn3c(-c4cc(-c5ccccc5)n[nH]4)nnc3s2)cc(OC)c1OC do in these assays?
JMJD2A Tudor inh: -23%[57.1 µM]; HP1b binding inh: 1%[57 µM]

Results for CC(C)(C)OC(=O)Cc1nnc(-c2cc3ccccc3[nH]2)o1 ?
JMJD2A Tudor inh: -1%

Results for COc1ccc(/C=N/N=C2/NC(=O)C(CC(=O)O)S2)cc1OCc1ccc(Cl)cc1Cl (configuration not stated) ?
JMJD2A Tudor inh: inconclusive; G9a block: 79µM*; BAZ2B block: 50µM*; PLK1 PBD block: -18%; PI5P4Ka inh: -56*; HP1b binding inh: -17%

What do the screens show for `N#Cc1nc(Nc2ccc(C(F)(F)F)cc2)nc(NC2CCCC2)n1`?
JMJD2A Tudor inh: -12%

How did Cc1cccc(N=Nc2c(N)n[nH]c2N)c1 do in these assays?
JMJD2A Tudor inh: inconclusive; G9a block: -12%; BAZ2B block: 40µM*; PLK1 PBD block: -1%; PI5P4Ka inh: -6; HP1b binding inh: -17%

Screens deposited in PubChem by National Center for Advancing Translational Sciences (NCATS).
